Screens: PubChem, National Center for Advancing Translational Sciences (NCATS)
Hits are enriched below; roughly 19% of the tested compounds scored in any of these assays.
DT40 TDP1 no CPT: qHTS for Inhibitors of human tyrosyl-DNA phosphodiesterase 1 (TDP1): qHTS in cells in absence of CPT | DT40 Tdp1-/- hTDP1 cells, no CPT, ATP luminescence, 48 h | Potency, µM (top dose mostly 46.2 µM), for inactives: at the highest dose activity change, negative = growth inhibition, usual class: inhibitors | hit rate 15% among 420,000; also: potency is read from the fitted curve at half-maximal effect; nearly all actives have a fitted effect of over 55% in size
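Luminescent ATP content (CellTiter-Glo) served as the growth readout. Knockout chicken DT40 cells expressing human TDP1 were exposed to compounds without camptothecin for a minimum 48 hr at 37 °C.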
DT40 TDP1 CPT: growth inhibition of DT40 Tdp1-/-;hTDP1 cells with camptothecin (screen for TDP1 inhibitors); chicken DT40 Tdp1-/-;hTDP1 cells + 20 nM CPT, ATP luminescence, 48 h; AID 686979; hit rate 12% among 420,000; Potency, µM (series often up to 46.2 µM), for inactives: top-dose activity change, negative = growth inhibition, most hits filed as inhibitors; also: potency is read from the fitted curve at half-maximal effect; nearly all actives have a fitted effect of over 55% in size
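Chicken DT40 Tdp1-/- cells complemented with human TDP1, 400 cells/well, exposed to compounds plus 20 nM camptothecin for at least 48 h at 37 C; viability read as ATP content by CellTiter-Glo luminescence.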
HT1080NT lethal: kills 2HG-producing HT-1080-NT fibrosarcoma cells | HT-1080-NT fibrosarcoma viability, CellTiter-Glo ATP luminescence, 48 h | Potency, µM (highest dose often 46.1 µM), for the others: top-dose activity, negative = less viability, actives largely listed as cytotoxic | hit rate 1.6% among 360,000;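 also: NT is the 2HG producing partner of a matched IDH1 knockdown line; potency is read from the fitted curve at half-maximal effect; 0% = DMSO-treated cells and -100% = media-only wells without cells; nearly all actives have a fitted effect of over 55% in size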
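Viability by CellTiter-Glo luminescence after 48 h compound exposure at 37C of HT-1080-NT cells (750/well, RPMI, 5% FBS). % activity scaled between DMSO wells and medium-only wells, then curve-fitted and categorized by curve class.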
HT1080 IDH1KD tx: kills HT-1080 cells with IDH1 knockdown. Potency, µM (series often up to 46.1 µM), for the others: top-dose activity, negative = toxicity, usual class: cytotoxic. AID 686971. hit rate 2% among 360,000. HT-1080 IDH1 knockdown viability, ATP luminescence, 48 h;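 also: potency is read from the fitted curve at half-maximal effect; 0% = DMSO wells and -100% = cell-free medium wells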
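After a 2 h attachment period, IDH1KD HT-1080 cells took pin-transferred compound for 48 h at 37 °C; ATP-based luminescence after 10 min room-temperature reagent incubation reported viability.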
IL-1B inflam inh: inflammasome signaling inhibition, IL-1 beta readout; THP-1 LPS/ATP IL-1B secretion, AlphaLISA, 16 h; hits give low values; AID 743279; activity change, % at 57.5 µM; hit rate 4.7% among 360,000; in the data active = activity change below about -50%; inconclusive = mostly about -30% to -49%
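THP-1 cells pretreated 1 hr with compounds (up to 57.5 uM final), then stimulated with LPS (250 ng/mL final) plus ATP (1.25 mM final); secreted IL-1B measured by AlphaLISA after 16 hr, decreased signal indicating inhibition.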
An asterisk follows results filed as active; ? = inconclusive; . = no result given. Unless noted, calls follow the shape of the dose curve; as a rule, active = well fitted curve in the direction sought with a large enough effect; inconclusive = small, poorly fitted or top-dose-only effect, or another doubt; inactive = no such curve, though single readings can be large; an effect the other way counts as inactive or inconclusive. Unless noted, % is scaled to controls: 0 for no effect and ±100 for the full control effect.

SMILES	DT40 TDP1 no CPT	DT40 TDP1 CPT	HT1080NT lethal	HT1080 IDH1KD tx	IL-1B inflam inh
COC(=O)c1ccccc1C(=O)OC	-5.4%	0.5%	.	.	.
Cc1ccc2c(c1)C1CN(C)CCC1N2C(=O)CCCN1C(=O)c2cccc3cccc(c23)C1=O (stereo not drawn)	?	-10.7%	.	?	-13.6
CC1CN2C(=O)C1(c1ccccc1)C(=O)NC2=S (stereo not drawn)	-19.8%	-8.3%	7.4%	9.5%	10.0
Nc1nc(SCCC(F)=C(F)F)n[nH]1	-2.4%	10.6%	7.1%	17.5%	0.0
CCCC(=O)Nc1ccc(N2CCN(CC)CC2)c(Cl)c1	?	3.0%	2.1%	3.4%	14.7
O=C(Oc1ccccc1)N1CCC[C@@]2(CCN(C(c3ccccc3)c3ccccc3)C2)C1	-23.5%	-8.0%	.	.	.
CSc1ccccc1NC(=O)CN(C)CC(=O)c1[nH]c(C)c(C(C)=O)c1C	14.6µM*	14.6µM*	-3.1%	-7.6%	18.1
CC(C)(O)[C@@H]1C2OC(=O)[C@@H]1[C@]1(O)C[C@H]3O[C@]34C(=O)O[C@H]2[C@]14C	-6.5%	?	.	.	.
CN1C2CCC1CC(OC(c1ccccc1)c1ccccc1N)C2 (stereo not drawn)	?	?	-21.9%	?	-19.3
COc1cccc(-c2nc3c(C#N)c[nH]n3c2NC2CCCCC2)c1OC	20.6µM*	?	.	.	.
CCN(CC)S(=O)(=O)c1ccc(C)c(NCC(=O)Nc2ccc(C#N)c(Cl)c2)c1	14.6µM*	16.4µM*	-23.5%	?	-5.5
Cc1cc(OC(C)C(=O)NCc2ccncc2)c2c3c(c(=O)oc2c1)CCCC3 (stereo not drawn)	?	23.1µM*	-0.4%	-0.7%	0.2
O=[N+]([O-])c1ccc(O)c([N+](=O)[O-])c1	?	?	-19.2%	-24.1%	43.3
CC(C)OP(=O)(Oc1ccc(C(O)C(Cl)(Cl)Cl)cc1)OC(C)C (stereo not drawn)	18.4µM*	?	-6.3%	-3.1%	8.1
Cc1ccc(/C=C2\C(=O)NC(=O)N(Cc3ccccc3Cl)C2=O)o1	?	?	-2.9%	1.7%	24.7
O=C(c1cc(-c2ccc(Cl)cc2)n(-c2ccc(Cl)cc2Cl)n1)N1CCOCC1	?	?	-3.1%	-5.4%	-3.5
Cc1ccc(OCC(=O)N2CCN(CCc3ccncc3)CC2)cc1C	-21.4%	-19.8%	.	.	.
CN1C(=O)C(=Cc2coc3ccccc3c2=O)C(=O)N(C)C1=O	23.1µM*	?	3.6%	10.0%	-7.5
CCOC(=O)[C@]12Cc3cc(OC)ccc3[C@H]1N(CC(=O)OC)C(=O)c1cc(OC)ccc12	6.51µM*	18.4µM*	?	?	-56.9*
CCOP(=O)(OCC)c1nc(-c2ccc(F)cc2)oc1NCc1ccccc1	-51.7%	?	?	-7.8%	-54.1*
COc1ccc(NP(=O)(Oc2ccccc2OC)Oc2ccccc2OC)cc1	16.4µM*	?	1.5%	-14.1%	0.0
Cc1ccc(-c2cc(C(F)F)n3ncc(C(=O)N4CCc5ccccc5C4)c3n2)cc1	25.9µM*	?	6.4%	9.9%	-0.4
CC(C)[C@H](N)C(=O)OCCOCn1cnc2c(=O)[nH]c(N)nc21	2.91µM*	1.84µM*	26.1%	8.5%	4.7
CCN(CCO)c1ccc(N=Cc2c(O)n(C)c(=S)[nH]c2=O)cc1	10.3µM*	11.6µM*	18.9%	-9.7%	8.0
CCOP(=O)(OCC)c1nc(-c2ccc(Br)cc2)oc1N1CCCCC1	8.2µM*	10.3µM*	11.0%	9.5%	-14.0
CN(C)c1ccc(/C=C2/C(=O)NC(=O)N(CCc3ccc(F)cc3)C2=O)cc1	?	?	12.2%	0.0%	1.6
CCN(CC)c1ccc(N=Cc2c(O)n(Cc3ccco3)c(=O)[nH]c2=O)cc1	-11.7%	1.2%	4.1%	4.8%	.
CCOC(=O)c1ccccc1NC(=O)N(Cc1ccc(CC)cc1)Cc1cn[nH]c1-c1ccc(OC)cc1	14.6µM*	?	.	.	.
O=C(CCc1nnc2ccc(NCc3ccccc3Cl)nn12)N1CCC2(CC1)OCCO2	-2.8%	-0.4%	0.4%	-2.9%	-28.1
O=C(NC(=O)c1c(F)cccc1F)Nc1ccc(Cl)cc1	-6.6%	-8.8%	.	.	.
